# Results from PubChem BioAssay.
# Where “and” joins values, the source holds several entries; their conditions need not be identical. Equal entries are not always repeated. Calls of active or inactive are those of the source. Rule as the data show it, unless noted: active = inhibition above about 80%; inactive = the rest.
# Tests used:
# [1] = target: NAD(+) hydrolase SARM1 (Homo sapiens) (UniProt Q6SZW1); assay: blocking NAD cleavage by SARM1 SAM-TIR – cell lysate, NAD-Glo luminescence (AID 1508614;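 active = compound whose remaining NAD level is above about 45 nM, limit read from the data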;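 also: higher remaining NAD means stronger inhibition of SARM1 NADase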); settings: SAM-TIR HEK293T lysate NADase, at 1 µM, stronger effect = higher value
# NAD(+) hydrolase SARM1 (Homo sapiens), sequence (Q6SZW1 whole entry, looked up): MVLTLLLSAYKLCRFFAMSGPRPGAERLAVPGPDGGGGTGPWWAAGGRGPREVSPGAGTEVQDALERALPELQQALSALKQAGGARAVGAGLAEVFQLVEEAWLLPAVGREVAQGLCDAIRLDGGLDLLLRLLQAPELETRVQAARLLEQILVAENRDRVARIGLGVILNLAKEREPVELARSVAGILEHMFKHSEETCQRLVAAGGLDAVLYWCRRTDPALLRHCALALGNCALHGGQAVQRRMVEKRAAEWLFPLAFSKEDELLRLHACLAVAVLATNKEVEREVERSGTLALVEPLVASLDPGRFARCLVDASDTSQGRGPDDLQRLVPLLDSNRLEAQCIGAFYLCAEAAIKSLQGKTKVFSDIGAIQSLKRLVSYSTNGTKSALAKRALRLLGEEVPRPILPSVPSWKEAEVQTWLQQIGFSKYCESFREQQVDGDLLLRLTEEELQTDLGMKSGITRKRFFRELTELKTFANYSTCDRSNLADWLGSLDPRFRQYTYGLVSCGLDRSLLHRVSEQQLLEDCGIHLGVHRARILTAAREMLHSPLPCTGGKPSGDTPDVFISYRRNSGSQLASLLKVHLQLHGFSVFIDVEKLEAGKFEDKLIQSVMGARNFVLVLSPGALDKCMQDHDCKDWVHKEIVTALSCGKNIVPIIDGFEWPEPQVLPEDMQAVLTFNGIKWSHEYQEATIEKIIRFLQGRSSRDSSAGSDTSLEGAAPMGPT
# [2] = galactose survival enhancers in mitochondrial complex I cybrids – cell-based, galactose medium, ATP luminescence, primary screen (AID 1645843;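 active = z-score of at least 1.8 in each of two replicates, scored against plate mean and spread of sample wells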;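 also: positive z means more ATP and so rescue of galactose-driven cybrid death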); settings: complex I mutant cybrid cells, 72 h, stronger effect = higher value
# [3] = growth inhibition, single agent or in combination, cell-based, chromothripsis tumors, cisplatin or BGB combos (AID 1671449); settings: LFS_MB_P medulloblastoma cells;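 also: cells exposed for 96 hours; 0% = vehicle DMSO and 100% = killing by high DMSO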
# [4] = growth inhibition, single agent and combos, cell-based, chromothripsis tumors, cisplatin or BGB combos (AID 1671450); settings: HDN33 neuroblastoma cells, stronger effect = higher value;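 also: cells exposed to compound for four days; 0% = vehicle DMSO and 100% = cell killing by high DMSO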
# [5] = growth inhibition, single agents and combos, ICB984, cell-based, cisplatin or BGB combos, synergistic combos for chromothripsis tumors (AID 1671451; call rule not given here;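 also: cells exposed for 96 hours before readout; 0% = vehicle DMSO and 100% = killing by high DMSO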); settings: ICB984 medulloblastoma cells, drug combinations, stronger effect = higher value
# [6] = growth inhibition, single agents and combos, LFS_MB_1R, cell-based, cisplatin or BGB combos, synergistic combos for chromothripsis tumors (AID 1671452); settings: LFS_MB_1R medulloblastoma cells, stronger effect = higher value;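 also: cells exposed for 96 hours before readout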
# [7] = growth inhibition, single agents and combos, HTB85, cell-based, BGB or cisplatin IC20 combos, synergistic combos for chromothripsis tumors (AID 1671453); settings: HTB85 osteosarcoma cells, drug combinations, stronger effect = higher value;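 also: cells exposed for 96 hours before readout; 0% = vehicle DMSO and 100% = high DMSO killing control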
# [8] = growth inhibition, single agents and combos, CRL2098, cell-based, BGB or cisplatin IC20 combos, synergistic combos for chromothripsis tumors (AID 1671454); settings: CRL2098 osteosarcoma cells, drug combinations, stronger effect = higher value;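 also: cells exposed for 96 h before readout; 0% = vehicle DMSO and 100% = killing by high DMSO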
# [9] = growth inhibition, single agents and combos, HD-MB03, cell-based, BGB or cisplatin IC20 combos, synergistic combos for chromothripsis tumors (AID 1671455; in the data active = inhibition above about 83%;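 also: 0% = vehicle DMSO and 100% = high DMSO as cytotoxic control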); settings: HD-MB03 medulloblastoma cells, stronger effect = higher value
# [10] = growth inhibition, single agents and combos, UWB1.289, cell-based, BGB or cisplatin combos, synergistic combos for chromothripsis tumors (AID 1671456); settings: UWB1.289 ovarian carcinoma cells, stronger effect = higher value;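 also: cells exposed to compound for four days; 0% = vehicle DMSO and 100% = killing by high DMSO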
# [11] = growth inhibition, single agents and combos, LFS_MB_2R, cell-based, cisplatin combos, synergistic combos for chromothripsis tumors (AID 1671457); settings: LFS_MB_2R medulloblastoma cells, stronger effect = higher value;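 also: cells exposed to compound for four days before readout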
# [12] = growth inhibition, MDA-MB-436, cell-based, BGB or cisplatin combos, synergistic combos for chromothripsis tumors (AID 1671458; call rule not given here;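 also: cells exposed for 96 hours; 0% = vehicle DMSO and 100% = killing by high DMSO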); settings: MDA-MB-436 breast carcinoma growth inhibition, drug combinations, stronger effect = higher value
# [13] = UWB1.289_BRCA1 ovarian cancer growth, cell-based, BGB or cisplatin combinations (AID 1671459); settings: UWB1.289 BRCA1 ovarian carcinoma, drug combinations, stronger effect = higher value
# [14] = drug combination toxicity in non-malignant astrocytes – cell-based, BGB or cisplatin IC20 combos, cytotoxicity control for chromothriptic childhood tumor combination screen (AID 1671460); settings: Human astrocytes, viability inhibition, drug combinations, at 0.5 µM, stronger effect = higher value;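 also: cells exposed to compounds for 96 hours before viability readout; 0% = vehicle and 100% = killing control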
# [15] = BT084 cell growth, single and combined drugs, ICGC_MB145, cisplatin and BGB IC40 combos (AID 1671461); settings: BT084 medulloblastoma cells, drug combinations, stronger effect = higher value;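 also: cells exposed to drugs for 96 hours; 0% = vehicle DMSO and 100% = high DMSO full killing control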
# [16] = RCMB18 cell growth, single agent and combined, cisplatin and BGB IC40 combos (AID 1671462); settings: RCMB18 medulloblastoma cells, stronger effect = higher value;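 also: cells exposed to compound for four days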
# [17] = CRL1545 cell growth, single agent and combined, cisplatin and BGB IC20 combos (AID 1671464); settings: CRL1545 osteosarcoma cells, stronger effect = higher value;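 also: cells exposed to compound for 96 hours before readout; 0% = vehicle DMSO and 100% = high DMSO killing control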
# F380Y = assay: BK channel mutant inhibitors and activators – cell-based, U2OS BacMam, thallium flux, beta subunits, selectivity assay, profiling panel (AID 1259406;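 active = thallium flux through the channel raised or lowered by more than 3 SD from vehicle-only wells, actives on both sides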;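 also: initial slope of Thallos dye fluorescence rise after thallium is added; log ratio against the mean of 0.3% DMSO vehicle wells on the same plate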); settings: U2OS BacMam BK variants, at 30 µM
# F380Y/beta1 = assay: as above; settings: U2OS BacMam BK variants, at 30 µM
# [18] = measured here: combination with BGB IC40, at 0.05 µM
# [19] = measured here: with BGB IC20 combination, at 0.5 µM
# [20] = measured here: with cisplatin IC20 combination, at 0.5 µM
# [21] = measured here: combination with cisplatin, at 0.5 µM
# [22] = measured here: combination with cisplatin, at 5 µM
smiles,measurement,setting,value
Nc1nc2c(ncn2CCC(CO)CO)c(=O)[nH]1,remaining NAD,[1],10 nM (inactive)
same,z-score,[2],0.83 (inactive) and 0.595 (inactive)
same,inhibition,"[3]; at 0.5 µM, stronger effect = higher value",-31.4% (inactive) and 10.2% (inactive)
same,inhibition,"[3]; measured here: combination with BGB IC20, at 0.005 µM",18% and -5.86%
same,inhibition,"[3]; measured here: combination with BGB IC40, at 0.005 µM",-15.5% and -23.1%
same,inhibition,[3]; [18],-8% and -22.9%
same,inhibition,"[3]; measured here: combination with cisplatin, at 0.5 µM, stronger effect = higher value",-43% and 6.39%
same,inhibition,"[3]; measured here: combination with cisplatin, at 5 µM, stronger effect = higher value",-0.859% and -46.3%
same,inhibition,"[4]; BGB combo, at 5 µM",-37% and 3.74%
same,inhibition,[4]; at 0.5 µM,-21.5% (inactive) and -13.7% (inactive)
same,inhibition,"[4]; cisplatin combo, at 5 µM",-35.4% and 5.76%
same,inhibition,[4]; [19],-20.3% and -5.75%
same,inhibition,[4]; [20],-28.1% and -7.91%
same,inhibition,"[4]; single agent, at 5 µM",-23.7% and -10.4%
same,inhibition,"[5]; BGB IC20 combo, at 0.005 µM",6.03% and -7.22%
same,inhibition,"[5]; BGB IC40 combo, at 0.005 µM",-30.8% and -8.59%
same,inhibition,"[5]; BGB IC40 combo, at 0.05 µM",-28.9% and 4.12%
same,inhibition,[5]; at 0.5 µM,-31.2% (inactive) and -13.2% (inactive)
same,inhibition,"[5]; cisplatin combo, at 0.05 µM",-34.1% and 1.44%
same,inhibition,"[5]; cisplatin combo, at 0.5 µM",-50.7% and 4.42%
same,inhibition,"[5]; cisplatin combo, at 5 µM",-20.3% and -61.9%
same,inhibition,"[5]; measured here: 5 uM single agent, at 5 µM",6.97% and -17.4%
same,inhibition,[6]; at 0.5 µM,-19.7% (inactive) and -18.4% (inactive)
same,inhibition,[6]; [18],-23.5% and -18.9%
same,inhibition,[6]; [21],-56.8% and -22.6%
same,inhibition,[6]; [22],-7.78% and -27.3%
same,inhibition,[7]; at 0.5 µM,-21.5% (inactive) and -5.99% (inactive)
same,inhibition,"[7]; measured here: with BGB IC20, at 0.5 µM",-16.4% and -34.5%
same,inhibition,"[7]; measured here: with BGB IC20, at 5 µM",-7.68% and -31%
same,inhibition,"[7]; measured here: with cisplatin IC20, at 0.5 µM",-24.9% and -1.09%
same,inhibition,"[7]; measured here: with cisplatin IC20, at 5 µM",-9.05% and -28%
same,inhibition,"[7]; single agent, at 5 µM",-16.3% and 0.079%
same,inhibition,[8]; at 0.5 µM,-37% (inactive) and -44.9% (inactive)
same,inhibition,"[8]; measured here: combination with BGB at IC20, at 0.5 µM",-37.8% and -1.8%
same,inhibition,"[8]; measured here: combination with cisplatin at IC20, at 0.5 µM",-13.5% and -79.6%
same,inhibition,[9]; at 0.5 µM,-6.81% (inactive) and 1.52% (inactive)
same,inhibition,"[9]; measured here: combo with BGB at IC20, at 0.5 µM",-13.9% and 7.53%
same,inhibition,"[9]; measured here: combo with cisplatin at IC20, at 0.5 µM",-2.89% and -3%
same,inhibition,[10]; at 0.5 µM,-12.6% (inactive) and 3.48% (inactive)
same,inhibition,"[10]; measured here: inhibition with BGB combination, at 0.05 µM",-7.99% and -7.52%
same,inhibition,"[10]; measured here: inhibition with cisplatin combination, at 0.05 µM",-19.6% and -12.5%
same,inhibition,[11]; at 0.5 µM,-3.59% (inactive) and -17% (inactive)
same,inhibition,[11]; [21],-6.24% and -17.7%
same,inhibition,[11]; [22],9.1% and -63%
same,inhibition,[12]; at 0.5 µM,-1.2% (inactive) and -23.3% (inactive)
same,inhibition,"[12]; measured here: BGB combination, at 0.5 µM",8.81% and -18.4%
same,inhibition,"[12]; measured here: BGB combination, at 5 µM",4.8% and -29%
same,inhibition,"[12]; measured here: cisplatin combination, at 0.5 µM",-6.71% and -45.8%
same,inhibition,"[12]; measured here: cisplatin combination, at 5 µM",5.49% and -36%
same,inhibition,"[13]; BGB combination, concentration series, at 5 µM",-16.8% and -15.8%
same,inhibition,[13]; at 0.5 µM,-10.2% (inactive) and 1.59% (inactive)
same,inhibition,"[13]; cisplatin combination, concentration series, at 5 µM",4.16% and 10.4%
same,inhibition,[14],6.25% (inactive) and 7.18% (inactive)
same,inhibition,[14]; measured here: combo with BGB IC20,34.9% and 5.65%
same,inhibition,[14]; measured here: combo with cisplatin IC20,-9.35% and -4.75%
same,inhibition,[15]; at 0.5 µM,8.52% (inactive) and -29.3% (inactive)
same,inhibition,"[15]; cisplatin combination, at 0.5 µM",-11.9% and -14.8%
same,inhibition,"[15]; cisplatin combination, at 5 µM",-3.68% and -10.8%
same,inhibition,"[15]; measured here: BGB IC40 combination 0.05 uM, at 0.05 µM",45.4% and 1.15%
same,inhibition,"[15]; single agent, at 5 µM",-12.8% and -18.7%
same,inhibition,[16]; at 0.5 µM,0.33% (inactive) and -16.2% (inactive)
same,inhibition,"[16]; cisplatin combo, at 5 µM",3.43% and -89.1%
same,inhibition,"[16]; measured here: BGB IC40 combination, at 0.05 µM",3.48% and 8.53%
same,inhibition,[16]; [21],-3.27% and -9.97%
same,inhibition,"[16]; single agent, at 5 µM",-16.9% and 37.5%
same,inhibition,[17]; at 0.5 µM,-5.94% (inactive) and 9.73% (inactive)
same,inhibition,[17]; [19],-31% and 11.5%
same,inhibition,[17]; [20],6.57% and 6.77%
same,inhibition,"[17]; single agent, at 0.05 µM",-14.4% and -21.2%
same,inhibition,"[17]; single agent, at 5 µM",-30.6% and 1.59%
same,log fold change Tl+ flux,F380Y,0.0173 (inactive)
same,log fold change Tl+ flux,F380Y/beta1,-0.0111 (inactive)
